Compound activity from PubChem.
Sampled rows, rich in hits. Any-hit rate of the full collection: about 21%.
CHX counter – counter-screen hit for Shiga toxin inhibitors, cycloheximide; cell reporter, cycloheximide protein synthesis inhibition counterscreen; max response, %; 300,000 compounds, 12% hits; AID 2314; in the data active = max response mostly above about 13%, no sharp cut-off; inactive = mostly below about 14%; note: read at 38.3 µM for the half of the compounds with a filed dose; 0% is about no effect
Pf growth 48h – P. falciparum growth inhibition at 48 hours (one generation); P. falciparum luciferase growth in erythrocytes, 48 h; Potency, µM (series often up to 28.7 µM), inactives show top-dose activity change, negative = inhibition, actives largely listed as inhibitors; 310,000 compounds, 5.9% hits; AID 504832; note: potency is the fitted concentration of half-maximal effect; % is set by controls: 0 for no effect and ±100 for the full control effect
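Erythrocytes infected with P. falciparum carrying an integrated firefly luciferase reporter (2% hematocrit, 0.1% parasitemia final) were exposed to compounds in RPMI 1640 with 0.5% Albumax at 37 C, 5% CO2. Growth inhibition was scored as reduced luminescence.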
Shiga toxin inh – inhibitors of Shiga toxin in Vero cells; Vero cells, Shiga toxin protein synthesis inhibition reporter; inhibition, % at 38.7 µM; 290,000 compounds, 9.2% hits; in the data active = inhibition mostly above about 28%, no sharp cut-off; inactive = mostly below about 43%; note: 0% is about no effect
Pf growth 96h – P. falciparum growth inhibition at 96 hour, primary screen for plastid delayed-death inhibitors; Potency, µM (top dose mostly 28.7 µM), for the others: at the highest dose activity change, negative = inhibition, hits mostly inhibitors; 320,000 compounds, 6.9% hits; AID 504834; P. falciparum luciferase reporter growth, 96 h; note: potency is the fitted concentration of half-maximal effect; % is set by controls: 0 for no effect and ±100 for the full control effect
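Cell-based qHTS: luciferase-tagged P. falciparum in erythrocytes (2% hematocrit, 0.05% parasitemia final) incubated with compounds for 96 hours, 37 C, 5% CO2; luciferase detection reagent then added and luminescence measured.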
Active calls of the source: *; i = inactive; ? = inconclusive; . = not tested or not shown; [ ] = remark or other dose. Unless noted, calls come from the whole dose curve; as a rule, active = well fitted inhibition curve with a large enough effect; inconclusive = small, poorly fitted or top-dose-only effect, or another doubt; inactive = no such curve, though single readings can be large or run the other way.

SMILES | CHX counter | Pf growth 48h | Shiga toxin inh | Pf growth 96h
O=C(Cn1cc(C(F)(F)F)ccc1=O)NCc1ccc(F)cc1 | 29.3* | 121.3% | 36.1* | 135.5%
CSc1ccccc1NC(=O)N1CCCC(C(=O)c2ccc3c(c2)OCO3)C1 (stereo not given) | -1.6 | -1.4% | -4.4 | ?
C=CCn1cccc(C(=O)Nc2ccc(C)c(C)c2)c1=O | 44.9* | 91.4% | 106.5* | 165.4%
Cc1ccc(NC(=O)c2ccco2)c(NC(=O)c2ccccc2)c1 | -5.6 | 15.8% | -5.6 | -27.8%
COC(=O)C1=C(c2ccccc2OCc2ccccc2)C[C@@H]2CC[C@H]1N2C(=O)NCc1ccc(Br)cc1 | . | 10.4µM* | . | ?
O=C(CN1CCN(Cc2ccc(F)cc2Cl)C1=O)NCCc1ccccc1 | 13.5* | . | 15.7 | ?
COc1ccc(NC(=O)c2ccc3nc(C)sc3c2)cc1 | 64.3* | 69.7% | 128.8* | ?
CCN(CC(=O)Nc1cccc(OC)c1)C(=O)c1cccc(S(=O)(=O)N2CCc3ccccc32)c1 | . | 11.7µM* | . | ?
CCOC(=O)c1nn(-c2cc(C(=O)OC)cc(C(=O)OC)c2)cc1O | -2.6 | 19.7% | -18.4 | 1.8%
Cn1c(CO)cnc1SCc1ccc([N+](=O)[O-])cc1 | 6.5 | 31.1% | 4.6 | 3.2%
O=C(Cn1cccc1C(=O)c1ccccc1)NCc1ccc(F)cc1 | 15.5* | 17.6% | 8.7 | ?
COc1ccc(C2=NN(C(C#N)c3ccc(OC)c(OC)c3)C(c3ccccc3)C2)cc1 (stereo not given) | 43.1* | 125.1% | 112.8* | .
N=c1oc2cc(O)ccc2cc1C(=O)Nc1ccc(Cl)cc1 | 42.9* | 78.1% | 114.3* | 29.2%
COC(=O)C1=C(c2ccc(OCc3ccccc3)cc2)C[C@@H]2CC[C@H]1N2C(=O)NCc1ccc(N(C)C)cc1 | . | ? | . | 9.28µM*
Cc1csc(C)[n+]1CC(=O)c1ccccc1 | -1.5 | ? | . | 6.57µM*
O=C(CN(Cc1ccc(F)cc1)C(=O)c1ccco1)NCc1ccc(F)cc1 | 0.7 | -4.8% | -9.3 | 0.0%
CC1(OC(=O)C2CCCC2)C(=O)C=C2C=C(c3ccsc3)N(CCc3ccccn3)C=C2C1=O (stereo not given) | 2.6 | ? | 43.4 | ?
O=C(CC(NC(=O)c1ccccc1)c1ccccc1)Nc1cccc2ccccc12 (stereo not given) | -1.5 | ? | -10.5 | 28.4%
COc1ccc2c(c1OC)C(=O)OC2Nc1nc(-c2cc3ccccc3oc2=O)cs1 (stereo not given) | 58.6* | 127.1% | 68.0* | i
O=C1c2ccccc2C(=O)N1CCCc1nc2ccccc2c(=O)n1CCCn1ccnc1 | -6.6 | -27.0% | -15.1 | 1.85µM*
CCCN1CCN(S(=O)(=O)c2ccc3c(c2)NC(=O)C(C)C(=O)N3)CC1 (stereo not given) | -1.0 | -1.5% | 12.3 | 35.8%
Cc1cc(N)c2ccccc2n1 | -1.5 | -4.8% | -9.5 | 16.9%
CCCCCCN(C(=O)CCCCCN1C(=O)NC(c2cccc([N+](=O)[O-])c2)C(C(=O)OCc2ccccc2)=C1C)C(C(=O)NCCCC)c1ccc(OCC(=O)OC)c(C(=O)OC)c1 (stereo not given) | -6.2 | ? | 8.7 | 5.22µM*
O=C(CCSc1ccc(Cl)cc1)c1cccs1 | 12.0* | 13.9% | 23.9 | 0.3%
COc1ccc(CCNC(=S)Nc2cccc(C)c2C)cc1 | 1.5 | ? | -11.7 | ?
SMILES | CHX counter | Pf growth 48h | Shiga toxin inh | Pf growth 96h
Cc1ccc(Cc2cnc(NC(=O)C3CCCO3)s2)cc1 (stereo not given) | 34.4* | 325.0% | 137.6* | i
CC1CC(=O)N(c2ccc(N(C)Cc3ccccc3)c([N+](=O)[O-])c2)C1=O (stereo not given) | 18.0* | 34.9% | 54.1* | 28.7%
CNCCCCOc1ccc(C(C)(C)C)cc1Cl | 16.2 | ? | 17.1 | 79.8%
CC1CCN(CCCCOc2ccccc2Br)CC1 | -0.4 | ? | 4.3 | ?
O=S(=O)(Cc1cc(-c2ccccc2Cl)no1)c1ccccc1 | 37.5* | 69.3% | 121.0* | 5.7%
CN(C)S(=O)(=O)c1cccc(COC(=O)Cc2c(F)cccc2Cl)c1 | 13.7* | ? | 26.8 | -29.8%
Cc1cc2cc(C(c3nnnn3Cc3ccco3)N3CCCCC3)c(=O)[nH]c2cc1C (stereo not given) | -2.6 | 5.8% | -10.8 | .
CCCc1cc2c(=O)c(-c3ccccn3)coc2cc1OC | 44.5* | 135.9% | 90.1* | 16.4%
O=C(CCSc1ccccc1)NC1CCCCCC1 | 33.1* | 28.7% | 98.0* | 14.4%
O=C1C=C(Nc2ccc(Cl)cc2Cl)CC(c2ccco2)C1 (stereo not given) | 6.6 | 15.7% | 4.6 | ?
C=C(C)CNC(=S)NNC(=O)CCn1c2ccccc2c2ccccc21 | -3.2 | -21.9% | -12.2 | ?
Nc1c(-c2n[nH]c(=S)n2-c2ccc(Cl)cc2Cl)cnn1-c1ccccc1 | 0.5 | 7.8% | -17.7 | -0.1%
O=C(CCc1ccccc1)Nc1ccc(N2CCCCC2)cc1 | 33.1* | 98.3% | 92.8* | -7.7%
CC(=O)Nc1ccc(S(=O)(=O)N(CC(=O)Nc2cc(C)on2)Cc2ccc(F)cc2)cc1 | 1.1 | -24.0% | -5.7 | -6.4%
O=C(Nc1ccc(N2CCCC2)c(Cl)c1)c1ccc(Br)o1 | 40.6* | 4.65µM* | 39.7 | 4.65µM*
Cn1cc2ccc(N)cc2n1 | 6.1 | 36.5% | -19.7 | -2.9%
O=C(O)c1ccccc1-c1cn2cc(Cl)ccc2n1 | 0.9 | 137.7% | 10.9 | 228.6%
O=C(Nc1nccs1)c1ccc[nH]c1=O | 25.3* | 42.0% | . | 9.3%
CCCC[C@@H]1CNCCN1CCCc1cc(OC)c(OC)c(OC)c1 | . | ? | . | 84.2%
COc1ccc(CC(=O)Nc2cccc(-c3nnc(-c4ccccc4)o3)c2)cc1OC | 48.7* | ? | 96.1* | .
O=C(N/C=N/O)C(c1ccccc1)c1ncc(C(F)(F)F)cc1Cl (stereo not given) | 6.2 | . | -8.5 | -1.9%
CC(C)(C)NC(=O)Cn1cc(C#N)c2cc(Br)ccc21 | -1.9 | 5.86µM* | -14.6 | .
CCN(CC)CCNC(=O)c1ccc(NC(=O)c2cccc(S(=O)(=O)N3CCc4ccccc43)c2)cc1 | . | 0.738µM* | . | 1.04µM*
Cc1ccc(N(CC(=O)N/N=C/c2ccc(OC3CSC3)cc2)S(=O)(=O)c2ccccc2)cc1 | -1.5 | ? | -4.3 | -1.0%
COc1cnn(-c2ccc(Br)cc2)c(=O)c1SCc1ccccc1 | 49.3* | 14.4% | 129.5* | 22.2%
SMILES | CHX counter | Pf growth 48h | Shiga toxin inh | Pf growth 96h
COc1cc(CNc2ccc3[nH]c(=O)[nH]c3c2)ccc1OCc1ccccc1Cl | 14.0 | -21.0% | 29.5 | 50.2%
CCOc1ccc2[nH]c(=O)c(CN(Cc3ccco3)C(CC)c3nnnn3Cc3ccccc3)cc2c1 (stereo not given) | 1.0 | 5.86µM* | 24.4 | ?
COCCn1c(-c2ccccc2)nc2oc3cc(OC)ccc3c(=O)c2c1=O | -3.3 | ? | -9.5 | ?
COC(=O)c1cn(NC(=O)C2COc3ccccc3O2)c(=O)c2ccccc12 (stereo not given) | -5.1 | -3.2% | -4.4 | 10.2%
CCCCC(=O)Nc1ccc2c(c1)nc1n2CCSC1 | 27.4* | 133.9% | 65.3* | .
COC(=O)C(C)(C)ONC(=O)Nc1ccc(Br)cc1 | 23.1 | 18.7% | 28.2 | 50.9%
